Laboratory results from PubChem BioAssay AID1494156 (National Center for Advancing Translational Sciences (NCATS), 2020).
Results filed as inconclusive are left out. Values without a mark were called inactive. Active and inactive are the calls of the source. Calls come from the whole dose curve.

Assay: VSV-G qHTS counterscreen for inhibitors of MERS-S pseudo-typed particle cell entry

SMILES	activity, negative = inhibition	Potency
CCOc1cc2ncc(C#N)c(Nc3ccc(OCc4ccccn4)c(Cl)c3)c2cc1NC(=O)/C=C/CN(C)C	-3.61% [at 11.2 µM]	
Nc1ccn([C@@H]2O[C@H](CO)[C@@H](O)C2(F)F)c(=O)n1		0.136 µM (active)
O=c1ccc2ccccc2o1		inactive
COc1cc(NS(C)(=O)=O)ccc1Nc1c2ccccc2nc2ccccc12		0.764 µM (active)
COc1cc2nccc(Oc3ccc(NC(=O)C4(C(=O)Nc5ccc(F)cc5)CC4)cc3)c2cc1OC		15.2 µM (active)
CCCCN=C(N)N=C(N)N		inactive
CNC(=O)c1cc(Oc2ccc(NC(=O)Nc3ccc(Cl)c(C(F)(F)F)c3)c(F)c2)ccn1		15.2 µM (active)
C=CC(=O)Nc1cc(Nc2nccc(-c3cn(C)c4ccccc34)n2)c(OC)cc1N(C)CCN(C)C		30.4 µM (active)
CN(C)CC/C=C1\c2ccccc2Sc2ccc(Cl)cc21		8.57 µM (active)
O=C(Nc1ccc(Cl)cc1)Nc1ccc(Cl)c(C(F)(F)F)c1		10.8 µM (active)
CCc1c2c(nc3ccc(OC(=O)N4CCC(N5CCCCC5)CC4)cc13)-c1cc3c(c(=O)n1C2)COC(=O)[C@]3(O)CC		10.8 µM (active)
